A selection: hits, their analogues and other compounds. The true share with any hit is near 6%.
D1 antag = antagonists of human D1 dopamine receptor | P21728 | HEK293 TREx D1 cells, calcium flux, dopamine EC80; stronger effect = lower value | activity change, negative = inhibition, % at 10 µM | 360,000 tested, 3.2% active | AID 504652; in the data active = activity change below about -30%; also: % is scaled to controls: 0 for no effect and ±100 for the full control effect
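After overnight tetracycline induction at 30 C, force-coupled D1 HEK293 cells took up a no-wash calcium dye at room temperature. Compounds were added and monitored 180 s, and the response to EC80 dopamine was then recorded.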
DRD3 antagonist = blocks the human D3 dopamine receptor | 360,000 tested, 2.5% active | AID 652054 | D3R cells, DiscoveRx beta-arrestin luminescence, antagonist mode; stronger effect = lower value | max response, negative = inhibition, % | P35462; in the data active = max response below about -50%; inconclusive = no clear call, values can overlap the other calls; also: % is scaled to controls: 0 for no effect and ±100 for the full control effect
Target sequence (P35462 whole entry, looked up): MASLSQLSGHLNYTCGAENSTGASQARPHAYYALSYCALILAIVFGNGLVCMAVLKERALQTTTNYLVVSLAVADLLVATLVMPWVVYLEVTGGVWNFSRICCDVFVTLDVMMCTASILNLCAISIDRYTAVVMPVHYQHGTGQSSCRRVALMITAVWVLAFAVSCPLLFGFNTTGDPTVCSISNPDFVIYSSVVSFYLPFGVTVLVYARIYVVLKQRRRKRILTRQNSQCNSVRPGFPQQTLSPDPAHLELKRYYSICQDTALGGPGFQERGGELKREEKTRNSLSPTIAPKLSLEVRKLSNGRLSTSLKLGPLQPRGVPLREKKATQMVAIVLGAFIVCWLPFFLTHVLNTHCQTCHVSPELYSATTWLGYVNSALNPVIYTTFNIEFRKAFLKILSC
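Cells expressing the human receptor were seeded at 1500 cells/well, incubated overnight at 37 degrees C in 5% CO2, then exposed to library compounds with dopamine controls for 90 minutes at 37 degrees C before luminescent detection.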
D1 potentiator = potentiators of human D1 dopamine receptor; 360,000 tested, 0.036% active; AID 504651; potentiation, % at 10 µM; P21728; HEK293 TREx D1 cells, calcium flux, dopamine EC20 potentiation; in the data active = potentiation above about 30%; also: 0% is about no effect
D1 agonist = agonists of human D1 dopamine receptor; HEK293 T-REx D1 cells, calcium flux, agonist mode; activation, % at 2 µM; 360,000 tested, 1% active; P21728; AID 504660; in the data active = activation above about 30%; also: 0% is about no effect
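Inducible HEK293 T-REx D1 cells, force-coupled to calcium signalling, were plated at 4000 cells/well with tetracycline and held overnight at 30 C. After no-wash calcium dye loading, compound-evoked calcium rise over 180 s flagged agonists.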
D3 ag = D3 dopamine receptor (human) agonism. D3R DiscoveRx beta-arrestin cells, luminescence, 90 min. max activation, %. 410,000 tested, 0.58% active; in the data active = max activation above about 30%; also: 0% is about no effect
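Agonist mode: compounds and dopamine controls were applied to plated cells for 90 min at 37 degrees C after an overnight attachment at 1500 cells/well. Luminescent read-out followed 30 - 60 minutes at room temperature with DiscoveRx detection reagent.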
An asterisk follows results filed as active; ? = inconclusive; · = not tested or not shown; ! = repeats disagree.

SMILES	D1 antag	DRD3 antagonist	D1 potentiator	D1 agonist	D3 ag
COc1ccc(C)cc1NC(=O)Cn1c(=O)oc2cc(S(=O)(=O)N3CCCCCC3)ccc21	1	·	-1	0	-9
CCc1ccccc1NS(=O)(=O)c1ccc2[nH]cc(C(=O)N(CC(C)C)CC(C)C)c(=O)c2c1	-54*	·	0	0	0
Cc1ccc(NC(=O)C2CCN(S(=O)(=O)c3ccccc3)CC2)cc1	-25	-5	-4	3	-11
O=c1c2c3c(sc2n(Cc2cc(=O)n4ccccc4n2)c(=O)n1-c1ccc(Cl)cc1)CCC3	-8	·	2	0	0
COc1cc(NC(=O)CCc2c(C)nc3nc(-c4cc(OC)cc(OC)c4)nn3c2C)cc(OC)c1	5	·	0	1	-8
CC(=O)Nc1ccc(S(=O)(=O)N2CCC(C(=O)c3ccc(F)cc3)CC2)cc1	-7	2	-9	4	-6
Cc1cc(C)nc(SCC(=O)NCC2COc3ccccc3O2)n1 (stereo not drawn)	2	-14	-7	2	5
COc1ccc(C(=O)c2c(-c3cccc(C)c3)oc3ccc(N4CCOCC4)cc23)cn1	6	89	5	5	36*
O=C(CSc1nc(-c2cccc(F)c2)[nH]c1-c1ccccc1)Nc1ccc2c(c1)OCCO2	3	·	-1	10	-7
O=C(CCCC(=O)N1CCN(c2ccccc2F)CC1)N1CCN(c2ccccc2F)CC1	4	7	-7	2	4
COc1ccc(NC(=O)N(CCC(C)C)C(C)c2cccs2)c(OC)c1 (stereo not drawn)	0	·	1	-2	3
COc1cccc(CNC(=O)c2ccc(CS(=O)(=O)Cc3ccccc3C)o2)c1	15	12	-3	9	5
CCOc1ccc(-c2nonc2NC(=O)c2oc3cc(C)ccc3c2C)cc1	-8	·	2	1	7
COc1ccc(C(=O)Cn2c(C)nc([N+](=O)[O-])c2Br)cc1	-2	-56*	-2	11	-25
Cc1ccc(C)c(C(=O)Cn2ncc(Cl)c(Cl)c2=O)c1	-23	-28	-6	2	-9
Clc1ccc(OCCOCCNCc2ccccc2)cc1Cl	-26	?	-5	47*	2
COc1ccc(Nc2nc(N)c3ccccc3n2)c(OC)c1	-37*	-19	-7	1	-10
COc1cccc(C(=O)OCC(=O)NC23CC4CC(CC(C4)C2)C3)c1	·	-1	·	·	3
O=C(Cc1cccc(C(F)(F)F)c1)Nc1cccc(S(=O)(=O)N2CCCC2)c1	-41*	-7	-10	11	-10
O=C(NCC1CCCO1)c1cccc(NS(=O)(=O)c2ccc(Br)cc2)c1 (stereo not drawn)	5	17	-5	9	-6
COc1ccc(C(NC(=O)C2CCN(CCOc3ccc(Cl)cc3Cl)CC2)c2cccs2)cc1 (stereo not drawn)	·	255	·	·	61*
CCOC(=O)C1=C(c2ccccc2)N=c2s/c(=C\c3cc(OC)c(OC)c(OC)c3)c(=O)n2C1c1cccs1 (stereo not drawn)	-1	5	-4	240*	9
O=C(NC1CCCC1)C1CCCN1S(=O)(=O)c1cccc2cccnc12 (stereo not drawn)	-34*	-3	-5	1	-12
Nc1[nH]n2c(=O)cc(-c3ccccc3)nc2c1N=Nc1ccc(S(N)(=O)=O)cc1	-1	?	-1	3	-5
Cc1oc(-c2ccc(Cl)cc2)[n+]([O-])c1C	-10	-67*	2	0	-2
SMILES	D1 antag	DRD3 antagonist	D1 potentiator	D1 agonist	D3 ag
O=S(=O)(O)c1cc(O)c2c(O)c(N=Nc3cc(Cl)ccc3O)c(S(=O)(=O)O)cc2c1	8	-61*	-6	2	-23
CC(C)c1ccc(NC(=O)CCCc2nc(-c3ccc(Cl)cc3)no2)cc1	-3	·	0	7	3
C#CCOCCOCCOCCNc1nc(N2CCN(C(=O)[C@H]([C@@H](C)CC)n3cc(CCCN=C(N)N)nn3)CC2)nc(N2CCN(C(=O)[C@H](CCCCN)n3cc(CCC(=O)O)nn3)CC2)n1	-7	17	1	-2	48*
O=C(CC(=O)N/N=C/c1ccc(Cl)cc1Cl)NCc1ccccc1	0	0	2	2	0
Cc1ccccc1NC(=S)C1=C(O)c2sccc2N(C)S1(=O)=O	·	-88*	-2	1	4
CCN(CC)c1ccc2cc(S(=O)(=O)c3ccc(Cl)cc3)c(=O)oc2c1	-7	-16	21	272*	3
Cc1ccc(CN2CCNC(=O)C2CC(=O)N2CCN(c3ncccn3)CC2)o1 (stereo not drawn)	12	-24	6	0	-6
O=C(c1ccc2c(c1)OCO2)C1CCCN(Cc2cc(F)ccc2-n2cccn2)C1 (stereo not drawn)	-36*	-13	-10	1	-8
CCc1ccc2oc(=O)cc(CN3CCN(CCO)CC3)c2c1	-50*	-4	-1	5	-2
Cc1ccc(OCCN2CCN(c3nc(NCc4ccco4)c4ccccc4n3)CC2)cc1	-33*	-78*	-10	7	-26
Cc1ccc(S(=O)(=O)N2CCCC(C(=O)Nc3ccc(C(=O)O)cc3)C2)cc1Cl (stereo not drawn)	-33*	-3	-12	2	-7
O=C(Nc1ccccc1C(F)(F)F)NC1CCCCC1	-7	-16	-2	4	23
Clc1ccc(CN2C3=NCCN3c3ccccc32)cc1Cl	-5	?	-4	35*	-8
Fc1ccc(N2CCN(c3nnnn3-c3ccccc3)CC2)cc1	-40*	-10	3	0	0
Cc1cc(Cl)ccc1OCC(=O)NNC(=O)C1CCN(c2ncnc3sc(C)c(C)c23)CC1	13	86	-1	-1	22
COc1cccc(CNC(=O)C2CCC(CNS(=O)(=O)c3cccc4nsnc34)CC2)c1 (stereo not drawn)	-41*	-8	-7	5	-4
CCOc1ccc(S(=O)(=O)n2nnc3ccccc32)cc1C	1	28	3	2	6
CC(C)NC(=O)C1CCC(Cn2c(=O)c3sccc3n(CC(=O)N3CCCC3)c2=O)CC1 (stereo not drawn)	5	·	-4	1	4
CC(=O)Nc1c2c(nn1-c1ccccc1C)CS(=O)(=O)C2	-8	0	-1	3	8
COC(=O)c1ccc2c(=O)n(CCCCCC(=O)NCc3ccc(OC)cc3)c(=O)[nH]c2c1	1	·	1	0	-6
Cn1ccc2c(-c3ccccc3F)cc3c(c21)C1CCC3C1 (stereo not drawn)	·	-54*	·	·	-5
CCC(Sc1nc2ccccc2c2nc(CCn3c(C)nc4ccccc43)nn12)C(=O)Nc1ccc(F)cc1 (stereo not drawn)	-42*	·	-4	1	5
CCOC(=O)[C@]12CCC=C1N(Cc1cccc3ccccc13)C(=O)[C@H](CC(=O)NCC13CC4CC(CC(C4)C1)C3)C2	·	20	·	·	3
Clc1ccc(Cn2c(-c3cccnc3Cl)nc3ccccc32)cc1	-45*	8	-7	2	1
COc1ccc(Nc2cc(C(=O)NCCCN(C)Cc3ccccc3)c3ccccc3n2)cc1	-46*	·	-4	43*	-19

Compound activity (PubChem)
